# PLK1 PBD inh: Plk1 polo box domain binding inhibitors, primary screen, biochemical, fluorescence polarization | 97,000 compounds, 0.13% hits | inhibition, %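 (tested at about 20 µM)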 | Serine/threonine-protein kinase PLK1 (Homo sapiens), P53350 | Plk1 PBD phosphopeptide binding; in the data active = inhibition above about 34%, passing the limit was not always enough
# CYP2C9 inh: blockers of cytochrome P450 2C9 activity – biochemical, luminescence, ADME assay, primary screen. CYP2C9 Supersomes, luciferin-H conversion. inhibition, % at 5 µM. 96,000 compounds, 20% hits. P11712;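 active = blocking of liver enzyme CYP2C9 beyond about 50% at 5 µM, limit read from the data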
# CYP2C9 act: human CYP2C9 activators, primary screen, biochemical, luminescence; Cytochrome P450 2C9 (Homo sapiens), P11712; recombinant CYP2C9, luciferin-H conversion; stronger effect = higher value; factor 1 = untreated enzyme, 0 = blocked; activation factor at 5 µM; 96,000 compounds, 1.4% hits;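 active = activation factor of 2 or more for CYP2C9 at a 5 µM dose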
# CYP2C19 act: human CYP2C19 activators, primary screen, biochemical, luminescence; activation factor at 5 µM; Cytochrome P450 2C19 (Homo sapiens), P33261; 96,000 tested, under 10 active; recombinant CYP2C19, luciferin-H EGE luminescence; stronger effect = higher value; 0 = fully inhibited enzyme, 1 = untreated enzyme;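 active = activation factor of at least 2 at 5 µM in the primary screen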
# Target sequence (P33261 whole entry, looked up): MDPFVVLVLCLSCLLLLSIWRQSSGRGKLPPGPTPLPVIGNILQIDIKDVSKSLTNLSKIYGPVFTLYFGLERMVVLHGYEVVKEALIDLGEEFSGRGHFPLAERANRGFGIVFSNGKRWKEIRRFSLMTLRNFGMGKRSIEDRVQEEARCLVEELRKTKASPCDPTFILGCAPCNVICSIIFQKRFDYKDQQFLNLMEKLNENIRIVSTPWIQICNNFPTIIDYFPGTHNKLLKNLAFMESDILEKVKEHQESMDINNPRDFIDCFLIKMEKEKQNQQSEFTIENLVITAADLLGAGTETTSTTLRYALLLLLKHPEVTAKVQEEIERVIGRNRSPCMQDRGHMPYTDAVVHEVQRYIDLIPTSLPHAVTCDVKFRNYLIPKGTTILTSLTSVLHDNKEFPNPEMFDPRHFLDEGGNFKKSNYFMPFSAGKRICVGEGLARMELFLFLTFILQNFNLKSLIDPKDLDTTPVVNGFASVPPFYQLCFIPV
# CYP2C19 inh: blockers of cytochrome P450 2C19 activity – biochemical, luminescence, ADME assay, primary screen; inhibition, % at 5 µM; CYP2C19 Supersomes, luciferin-H EGE luminescence, 30 min; 96,000 compounds, 21% hits;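 active = CYP2C19 inhibition above a set limit at 5 µM in the primary screen, cut at about 50% in these data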
# PLK1 kinase inh: human PLK1 kinase inhibitors, primary screen, biochemical, TR-FRET | Serine/threonine-protein kinase PLK1 (Homo sapiens), P53350 | recombinant PLK1 kinase, TR-FRET peptide phosphorylation | inhibition, % at 10 µM | 97,000 compounds, 0.53% hits | AID 619, 2007;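 active = inhibition of 50% or more in the single-concentration screen; inactive = inhibition below 50%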
# Hits are given with their value; . = inactive; / = not tested or not shown. Sampled rows, rich in hits. Any-hit rate of the full collection: about 28%.
SMILES,PLK1 PBD inh,CYP2C9 inh,CYP2C9 act,CYP2C19 act,CYP2C19 inh,PLK1 kinase inh
N#C[C@H]1[C@H](c2ccccc2)[C@](C#N)(C(=O)c2ccccc2)[C@@H]2C=Cc3ccccc3N21,.,.,.,.,.,.
CSc1ccc(S(=O)(=O)Nc2ccc3c4c(cccc24)CC3)cc1,.,.,.,.,98,.
O=C(COc1ccccc1Cl)NCc1ccncc1,/,78,.,.,94,/
COC(=O)c1cn(CCOc2ccccc2)c2ccccc12,.,97.2,.,.,96.2,.
CNc1nc(Oc2ccc(=O)n(C)n2)nc(N2CCOCC2)n1,.,.,.,.,.,.
Cc1cccc(-c2nnc(SCC#N)n2Cc2ccccc2)c1,.,51.4,.,.,77.1,.
CCOc1ccc(N2CCn3c2nc2c3c(=O)n(CCc3ccccc3)c(=O)n2C)cc1,/,.,.,.,.,/
O=c1c2c3c(sc2n2cnnc2n1-c1ccccc1)N(Cc1ccccc1)CCC3,.,.,.,.,.,.
CC(C)NC(=O)COc1ccc(/C=N/NS(=O)(=O)c2ccccc2)cc1,.,.,.,.,.,.
C/C(Cl)=C/CN1C(=O)C2C3C=CC(C3)C2C1=O (stereo not given),.,.,.,.,73,.
COc1cc(C(=O)N2CCC(c3nc(-c4cccnc4)no3)CC2)cc(OC)c1OC,.,.,.,.,.,.
CCC(C)(C)NC(=O)c1ccc(S(=O)(=O)N(C)c2ccccc2OC)cc1,.,65,.,.,.,.
Cc1cc(C)nc(SCc2nc(N)nc(-c3ccccc3O)n2)n1,.,.,.,.,85.1,.
Cc1cc(OCCOc2cccc3cccnc23)cc(C)c1Cl,.,.,2.2,.,.,.
CC(=O)NC(=O)NC1OC(=O)C(Cl)=C1Cl (stereo not given),.,.,.,.,.,.
O=C(O)CCCNS(=O)(=O)c1ccc(Br)s1,/,.,.,.,.,/
Cn1c(C(=O)OCC(=O)NCc2cccs2)cc2sccc21,.,66.0,.,.,51.2,.
CC1(C)Cc2c(sc3c2c(=N)n(Cc2ccco2)c(=O)n3CC(=O)Nc2ccc(Cl)cc2)CO1,/,.,.,.,.,/
CCOC(=O)NC(=O)/C(C#N)=N\Nc1ccc(Cl)cc1,.,.,.,.,.,.
COc1ccc(CCNC(=O)C2CCN(S(=O)(=O)N3CCOCC3)CC2)cc1OC,.,.,.,.,.,.
CCc1nc(NCC2CCCO2)c(C#N)c2c1COC(C)(C)C2 (stereo not given),.,/,/,/,/,.
CC(=O)Nc1ccc(NC(=O)CSc2nccn2Cc2ccccc2)cc1,.,.,.,.,.,.
C=CCn1c(=O)/c(=C/c2ccc(Cl)cc2)s/c1=C(/C#N)c1nnc2n1CCCCC2,.,78,.,.,.,.
O=C(NCCN1C(=O)C2C3C=CC(C3)C2C1=O)Nc1ccccc1 (stereo not given),.,.,.,.,70,67
COc1ccc(N(CC(=O)NCc2ccco2)S(C)(=O)=O)cc1,.,.,.,.,.,.
SMILES,PLK1 PBD inh,CYP2C9 inh,CYP2C9 act,CYP2C19 act,CYP2C19 inh,PLK1 kinase inh
N#Cc1ccccc1Cn1c(-c2cscn2)nc2ccccc21,.,.,.,.,50,.
Cc1ccc(SCC2CNc3nc4ccccc4c(=O)n32)c(C)c1 (stereo not given),.,.,.,.,.,.
CCC(CC)C(=O)N1CCN(Cc2ccc3c(c2)OCO3)CC1,.,.,.,.,.,.
CCOC(=O)Cc1csc(SCC(=O)c2c(N)n(CC(C)C)c(=O)n(C)c2=O)n1,.,.,.,.,.,.
O/C(=C\Sc1nnc(Cc2ccccc2)o1)c1ccc(F)cc1,.,96,.,.,.,.
CC1CN(C)C(c2ccccc2)C(C)C12NC(=O)NC2=O (stereo not given),.,.,.,.,.,.
COc1cccc(CNC(=O)CCS(=O)(=O)c2cccs2)c1,.,.,.,.,53,.
CC(Cc1ccccc1)NC(=O)C1CCCNC1=O (stereo not given),.,.,.,.,.,.
COc1ccc(Cc2nn3c(Cn4nnc5ccccc54)nnc3s2)cc1,.,79,.,.,87,.
C=C(C)c1cccc(C(C)(C)NC(=O)N(Cc2ccccc2)Cc2ccco2)c1,.,72.5,.,.,.,.
Cc1nc(SCC(O)CO)c([N+](=O)[O-])[nH]1 (stereo not given),.,.,.,.,.,.
Cc1cc(C)c(NC(=O)C(C)c2cccc(C(=O)c3ccccc3)c2)c(C)c1 (stereo not given),.,73,.,.,72,.
N/C(=N\OS(=O)(=O)c1ccc(Br)cc1)c1ccncc1,.,58.0,.,.,.,.
Cn1cccc1Cc1nnc(SCC(=O)NCC2CCCO2)n1-c1ccc(F)cc1 (stereo not given),/,.,.,.,.,/
Fc1ccc(C2CC(c3ccc(F)cc3)n3ncnc3N2)cc1 (stereo not given),.,68.6,.,.,96.7,.
O=C(c1ccc(Cn2cc(Cl)cn2)cc1)N1CCN(c2ccccc2)CC1,.,.,.,.,.,.
C(=N\n1cnnc1SCc1ccccc1)/c1ccco1,.,.,.,.,.,.
Cc1cc(C(=O)Cn2nnc3ccccc3c2=O)c(C)n1Cc1cccs1,.,71,.,.,97,.
COC(=O)c1cc2sccc2n1CC(=O)N1CCCc2ccccc21,.,69,.,.,83,.
CCc1nc2ccccc2n1CC(=O)N1CCN(S(=O)(=O)c2cccc(C(F)(F)F)c2)CC1,.,.,.,.,.,.
C=CCn1c(=O)/c(=C/c2cc(OC)c(OC)c(OC)c2)s/c1=C(/C#N)c1nc2ccccc2n1C,/,.,.,.,.,/
Cn1nc(CC(=O)NCCN2C(=O)CSC2=O)c2ccccc2c1=O,.,.,.,.,70.4,.
O=C(Nc1ccccc1C(=O)NCc1ccco1)c1ccco1,.,71,.,.,.,.
Cc1nnc(SCC(=O)N2c3ccccc3Sc3ccccc32)n1N,.,.,.,.,.,.
CC(=O)C1=C(O)C(=O)N(CCc2c[nH]c3ccccc23)C1c1cccc(O)c1 (stereo not given),.,.,.,.,.,.
SMILES,PLK1 PBD inh,CYP2C9 inh,CYP2C9 act,CYP2C19 act,CYP2C19 inh,PLK1 kinase inh
CC(=O)c1ccc(NC(=O)/C(=C\c2ccccc2)NC(=O)/C=C/c2ccccc2)cc1,.,53,.,.,.,.
Cc1noc(C)c1C(=O)N1CCCC1,.,.,.,.,.,.
COc1ccc(C(=O)NN)cc1COc1ccc(Br)cc1,.,50,.,.,96,.
COCCN1C(=O)c2ccccc2C(C(=O)N2CCN(c3ccccc3)CC2)C1c1ccc(F)cc1 (stereo not given),.,71,.,.,.,.
CN(Cc1ccccc1)C(=O)N[C@@H](Cc1ccccc1)C(=O)O,/,.,.,.,.,/
CC1CCN(C(=O)c2cc(-c3ccccc3O)on2)CC1,.,.,.,.,67,.
COC(=O)/C=C(\C)NC(=O)c1ccccc1Cl,.,.,.,.,80.1,.
